AC50 and outcome data for 40 compounds are collected here from PubChem BioAssay (EPA / NIEHS).

The structures appear in SMILES notation. Calls of active or inactive are those of the source. The calls were made as follows: active = hit-call score of the fitted dose curve at least 0.9, where 1 is the maximum; inactive = score below 0.9.

One may read the AC50 as the concentration giving half of the maximal activity seen.

Read-out in this assay: Interleukin-1 alpha (IL1a), IL1A (gene 3552)
The assay is described as follows: BSK_KF3CT_IL1a: BioMAP Diversity Plus: KF3CT Assay for Interleukin-1 alpha (IL1a) Biomarker Activity (AID 2283070). As to conditions: primary human keratinocytes with fibroblasts; actives raise or lower the signal. The method, then: BSK_KF3CT is a cell-based, multiplexed-readout assay that uses keratinocytes and foreskin fibroblasts, a human skin primary cell co-culture, with measurements taken at 24 hours after chemical dosing in a 96-well plate.BSK_KF3CT_IL1a is an assay component measured in the BSK_KF3CT assay. It measures IL-1a antibody related to regulation of gene expression using ELISA technology.Data from the assay component BSK_KF3CT_IL1a was analyzed into 1 assay endpoint. This assay endpoint, BSK_KF3CT_IL1a, was analyzed with bidirectional fitting relative to DMSO as the negative control and baseline of activity. Using a type of binding reporter, gain or loss-of-signal activity can be used to understand changes in the signaling as they relate to the gene IL1A. Furthermore, this assay endpoint can be referred to as a primary readout, because this assay has produced multiple assay endpoints where this one serves a signaling function. To generalize the intended target to other relatable targets, this assay endpoint is annotated to the cytokine intended target family, where the subfamily is interleukins.
The levels of cell surface (or secreted, indicated by the prefix "s") biomarker endpoints were measured by ELISA. Overt cytotoxicity to cells in confluent adherent cultures (all systems other than the BT system) was assessed by measuring total protein levels using sulforhodamine B (SRB) staining in parallel cultures at the time of biomarker measurements, indicated as SRB endpoints. For proliferation assays for adherent cell types, individual cell types are cultured at sub-confluence and relative cell numbers quantified by SRB staining at time points optimized for each system (48 h: 3C and CASM3C systems; 72 h: BT and HDF3CGF systems; 96 h: SAg system). SRB was performed by staining cells with 0.1% SRB after fixation with 10% TCA and reading wells at 560 nm.Viability and proliferation of PBMC (T cells) was quantified by Alamar Blue reduction for the SAg and BT systems. For PBMC viability (referred to as PBMC Cytotoxicity within the assay endpoint names), cells were plated (75,000/well in a 96-well plate) and then chemical samples added for 1 h before addition of activators, SEB and TSST-1 (20 ng/mL final concentration each). Cells were incubated for 90 h. Then, Alamar Blue (20 uL/well) (Invitrogen, Cat DAL1100) was added for 6 h, and the plates were read with a fluorescence microplate reader at 546/580 nm (excitation/emission). For PBMC proliferation, cells were plated and activated as above but incubated for only 16 h prior to addition of Alamar Blue. Plates were read after 6 h.
Turning to `CC/C=C\CCOC(=O)c1ccccc1O`, the AC50 is 30.2 µM (active). Regarding `Nc1ccc(C(=O)O)cc1`, the outcome was inactive. Same read-out and setting: with `C1CNCCN1` the entry was “inactive”; with `CC1=CC=C(C(C)C)CC1`, “inactive”; with `C[N+](C)(C)CCCNS(=O)(=O)C(F)(F)C(F)(F)C(F)(F)C(F)(F)C(F)(F)C(F)(F)C(F)(F)C(F)(F)F`, “inactive”.

For the compound `CCc1cccc(C)c1N(C(=O)CS(=O)(=O)O)C(C)COC` (stereo not given), the result was inactive. The same measure, in the same setting: the value for `CC1(C)CC(O)CC(C)(C)N1[O]` was “inactive”; that for `Cc1ccc([N+](=O)[O-])cc1N` was “inactive”. Still for that read-out and setting: the value for `CC=C(C)C(C)=O` was “inactive”; that for `CCCCCCCCCCCC(C)=O` was “inactive”.

Regarding `CC/C=C\C/C=C\C/C=C\CCCCCCCC(=O)OC`, the concentration at half-maximal activity (AC50) was 12.2 µM (active). Take `C=CC(=O)OCC(C)OCC(C)OCC(C)OC(=O)C=C` (stereo not given): the AC50 was 20 µM (active). Same read-out and setting: the value for `C=CC(=O)OCCCCCCOC(=O)C=C` was 11.3 µM (active).

`c1ccc2c(c1)[nH]c1ccccc12`: the result was inactive. Regarding `CCCC(C)C(=O)OCC` (stereo not given), the outcome was inactive.

As for `Oc1ccccc1Cc1ccccc1O`, the result was inactive. `Oc1c(Cl)cc(Cl)c(Cl)c1Cl`: the outcome was inactive. For `C=CC(=O)NC(C)(C)C`, the outcome was inactive. For the compound `CC(Cl)COP(=O)(OCC(C)Cl)OCC(C)Cl` (stereo not given), the result was inactive. In the case of `COc1ccc(C(=O)c2ccccc2)c(O)c1`, the outcome was inactive. On the same count and under the same terms, the value for `CCNc1nc(NC(C)(C)C)nc(OC)n1` was “inactive”. The same measure, in the same setting: with `CC(C)CCCCCOC(=O)CS` the entry was “inactive”; with `Nc1cccc(N)n1`, “inactive”; with `C=C(C)C(=O)OCCCCCCCCCCCC`, “inactive”. On the same count and under the same terms, with `CCC1(C)C(=O)N(Cl)C(=O)N1Cl` (stereo not given) the entry was “inactive”; with `O=C1CCCCCCCCCCCN1`, “inactive”; with `Cc1c(O)cccc1O`, “inactive”. As to `C=CC(=O)OCCCCCCCC(C)C`, the result was inactive. For `CCN1CN(CC)CN(CC)C1`, the result was inactive. For `Clc1cc(Cl)c(Cl)c(Cl)c1Cl`, the result was inactive.

Consider `CC(C)c1cccc(C(C)C)c1N`, for which the outcome was inactive. Consider `CCCCCCCCCCCC(=O)N(C)CC(=O)O`, for which the result was inactive.

For the compound `Fc1ccc(Br)cc1`, the result was inactive. Turning to `CCOC(=O)C1=NN(c2ccc(Cl)cc2Cl)C(C)(C(=O)OCC)C1` (stereo not given), the result was inactive. The same measure, in the same setting: with `CCCCCCCO` the entry was “inactive”. Still for that read-out and setting: the value for `CCCCCC1=CCCC1=O` was “inactive”. The same measure, in the same setting: the value for `CCCCCCCCC(CO)CCCCCC` (stereo not given) was “inactive”. `CC(C)[N+](C)(CCOC(=O)C1c2ccccc2Oc2ccccc21)C(C)C`: the result was inactive. `O=C(O)C(F)(F)C(F)(F)C(F)(F)C(F)(F)C(=O)O`: the result was inactive. For the compound `CCCCCCC=O`, the outcome was inactive.
